Pol eta inh – blocks human DNA polymerase eta activity; Q9Y253; recombinant Pol eta, fluorescent DNA replication assay; Potency, µM (titrated, usually from 114 µM), without a hit: at the top dose activity change, negative = inhibition, hits mostly inhibitors; 1.2% of 390,000 active; also: potency is read from the fitted curve at half-maximal effect; % is scaled to controls: 0 for no effect and ±100 for the full control effect
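Pol eta (10 nM) was preincubated with compounds for 15 min at room temperature, after which fluorescent replication substrate (50 nM final) was added to start the reaction. Fluorescence was read kinetically at 0 and 10 min.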
WRN inhibitor – inhibitors of human WRN helicase. AID 651768. 0.46% of 360,000 active. WRN helicase unwinding, fluorescent forked duplex, kinetic. Potency, µM (top dose mostly 114 µM), inactives show at the top dose activity change, negative = inhibition, actives largely listed as inhibitors; also: potency is read from the fitted curve at half-maximal effect; % is scaled to controls: 0 for no effect and ±100 for the full control effect; nearly all actives have a fitted effect of over 55% in size
Target sequence (Q14191 whole entry, looked up): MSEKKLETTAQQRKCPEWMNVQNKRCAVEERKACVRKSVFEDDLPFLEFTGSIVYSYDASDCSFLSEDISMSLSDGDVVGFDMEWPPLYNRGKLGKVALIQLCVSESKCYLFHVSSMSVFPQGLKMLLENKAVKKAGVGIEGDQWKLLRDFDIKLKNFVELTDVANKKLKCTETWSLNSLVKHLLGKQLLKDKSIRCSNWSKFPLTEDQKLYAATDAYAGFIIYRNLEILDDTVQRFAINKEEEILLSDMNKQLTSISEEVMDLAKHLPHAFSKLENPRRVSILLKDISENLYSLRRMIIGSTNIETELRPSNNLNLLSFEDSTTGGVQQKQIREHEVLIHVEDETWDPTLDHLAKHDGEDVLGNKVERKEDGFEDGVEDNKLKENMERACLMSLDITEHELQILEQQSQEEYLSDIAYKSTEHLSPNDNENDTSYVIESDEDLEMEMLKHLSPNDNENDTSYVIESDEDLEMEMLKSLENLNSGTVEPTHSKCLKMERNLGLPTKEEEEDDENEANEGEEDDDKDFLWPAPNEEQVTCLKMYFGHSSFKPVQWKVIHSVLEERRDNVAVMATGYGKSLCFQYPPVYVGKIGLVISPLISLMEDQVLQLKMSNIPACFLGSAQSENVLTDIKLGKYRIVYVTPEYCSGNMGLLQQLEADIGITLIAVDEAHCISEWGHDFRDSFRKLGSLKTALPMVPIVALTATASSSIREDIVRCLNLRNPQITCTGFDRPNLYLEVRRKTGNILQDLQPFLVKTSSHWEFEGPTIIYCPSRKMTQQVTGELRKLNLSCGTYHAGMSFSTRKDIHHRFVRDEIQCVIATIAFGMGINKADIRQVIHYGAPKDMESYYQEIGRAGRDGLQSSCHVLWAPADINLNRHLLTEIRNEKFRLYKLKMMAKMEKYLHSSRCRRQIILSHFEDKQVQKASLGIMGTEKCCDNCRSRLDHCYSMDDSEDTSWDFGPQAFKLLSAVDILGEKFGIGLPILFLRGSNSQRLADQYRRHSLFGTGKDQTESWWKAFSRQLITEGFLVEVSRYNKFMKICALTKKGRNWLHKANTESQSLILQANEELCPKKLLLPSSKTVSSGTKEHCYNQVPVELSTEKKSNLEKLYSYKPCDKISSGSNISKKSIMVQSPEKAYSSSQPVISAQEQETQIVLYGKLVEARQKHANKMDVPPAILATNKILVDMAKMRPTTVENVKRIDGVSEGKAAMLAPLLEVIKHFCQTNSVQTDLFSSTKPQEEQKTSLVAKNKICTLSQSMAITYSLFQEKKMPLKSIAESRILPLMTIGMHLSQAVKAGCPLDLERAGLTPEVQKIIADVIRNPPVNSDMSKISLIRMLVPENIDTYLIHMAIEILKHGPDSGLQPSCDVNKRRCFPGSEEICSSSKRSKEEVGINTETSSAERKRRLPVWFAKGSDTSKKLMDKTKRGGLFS
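Kinetic fluorescence helicase assay: unwinding of a quenched forked DNA duplex (100 nM final) with 2 mM ATP final raises red fluorescence (525/598 nm). Compounds sat 15 min at room temperature with 20 nM WRN beforehand.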
Pol iota inh – blocks human DNA polymerase iota activity. Q9UNA4. AID 588590. Potency, µM (titrated, usually from 115 µM), inactives show top-dose activity, negative = inhibition, actives largely listed as inhibitors. Pol iota fluorescent replication assay, 10 min. 1% of 390,000 active; also: potency is read from the fitted curve at half-maximal effect
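Fluorescent replication assay read twice, at 0 min and 10 min after adding 50 nM (final) substrate. Enzyme (10 nM) and compounds were first incubated 15 min at room temperature; enzyme-free buffer wells were negative controls.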
POLK inh – DNA polymerase kappa (human) inhibition; Q9UBT6; purified Pol kappa, fluorescent DNA synthesis assay, 10 min; Potency, µM (series often up to 107 µM), for inactives: at the highest dose activity, negative = inhibition, actives largely listed as inhibitors; 0.53% of 400,000 active; AID 588579; also: potency is read from the fitted curve at half-maximal effect; % is scaled to controls: 0 for no effect and ±100 for the full control effect
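Here, compound and 10 nM enzyme are combined for 15 min at room temperature; adding 50 nM substrate (final) starts DNA synthesis, tracked by fluorescence at 0 and 10 min against buffer-only wells.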
Pol beta inh – DNA polymerase beta (human) inhibition. P06746. Pol beta primer extension/strand displacement, fluorescence kinetic. Potency, µM (titrated, usually from 114 µM), without a hit: at the top dose activity change, negative = inhibition, most hits filed as inhibitors. 1.3% of 340,000 active. AID 485314; also: potency is read from the fitted curve at half-maximal effect; % is scaled to controls: 0 for no effect and ±100 for the full control effect
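Pol beta (10 nM) and compounds were preincubated 15 min at room temperature, then 50 nM substrate (final) started primer extension/strand displacement. Reads were taken at 0 and 10 min; concentration-response data were fitted to a four-parameter Hill equation.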
PI5P4Ka inh – PI5P4K alpha (human) kinase inhibition; PI5P4Kalpha enzyme, ADP-Glo luminescence, 60 min; active compounds read low; max response, %; 1.2% of 330,000 active; AID 652105; active = max response of -50% or lower; inconclusive = between -30% and -50%; inactive = -30% or higher; also: value at the top dose of about 77 µM; % is scaled to controls: 0 for no effect and ±100 for the full control effect
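Luminescence from ADP-Glo served as readout of PI5P4Kalpha activity in a qHTS format. Reaction: enzyme, substrate, compound, ATP at 5 microM final, 60 min at RT.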
Starred values were filed as active, the others as inactive; ? = inconclusive; nt = not tested or not shown; ! = not active in a repeat; [ ] = remark or other dose. A selection: hits, their analogues and other compounds. The true share with any hit is near 2.8%. Unless noted, calls follow the shape of the dose curve; as a rule, active = well fitted curve in the direction sought with a large enough effect; inconclusive = small, poorly fitted or top-dose-only effect, or another doubt; inactive = no such curve, though single readings can be large; an effect the other way counts as inactive or inconclusive.

SMILES	Pol eta inh	WRN inhibitor	Pol iota inh	POLK inh	Pol beta inh	PI5P4Ka inh
CC1SC(=S)N(c2ccc(N(C)C)cc2)C1=O (stereo unspecified)	-15%	9%	?	1%	0%	4
CN(CC(=O)O)c1ccc(/C=C2\C=Cc3ccccc32)cc1	nt	nt	50%	56µM*!	nt	nt
COC(=O)N/N=C/c1ccc(OC(=O)/C=C/c2ccco2)cc1	?	?	35µM*	?	11µM*	-51*
O=C1CC[C@H](C(=O)N[C@@H]2C[C@H]2c2ccccc2)N1	nt	nt	nt	-4%[19.4 µM]	nt	nt
c1ccc2c(C3=NNC(=NC4CC4)SC3)c[nH]c2c1	-17%	-24%	-12%	-6%	-12%	-20
COc1cc(/C=C/c2ccnc3ccccc23)cc(OC)c1OC	nt	nt	22%	1%	nt	nt
COc1cc(-c2cc(NC=O)c3ncc(-c4ccc(F)cc4)n3c2)cc(OC)c1OC	nt	56µM*	nt	nt	nt	-16
O=C(Nc1ccc(S(=O)(=O)Nc2ncccn2)cc1)C1=COCCO1	?	-32%	50µM*	-25%	nt	-17
COCCn1c(C)cc(C(=O)COC(=O)c2ccc([N+](=O)[O-])o2)c1C	79µM*	1%	?	-26%	?	-2
Cc1nc(N2CCOCC2)c2c(C(=O)N3CCN(c4cc(Cl)ccc4C)CC3)c(C)oc2n1	-24%	nt	14%	-14%	-20%	nt
C[C@@]12C=CC(=O)C=C1CC[C@H]1[C@H]3CC[C@](O)(C(=O)CO)[C@]3(C)CC(=O)[C@@H]12	nt	nt	nt	0%[12 µM]	nt	nt
Cc1ccc(-c2n[nH]c(=S)n2/N=C/c2c(C)[nH]n(-c3ccccc3)c2=O)cc1	-19%	1%	13%	-5%	1%	-58*
O=C(O)/C(=C\c1cccc(F)c1)c1ccc(S(=O)(=O)N2CCCCC2)s1	?	?	?	-20%	22µM*	-5
CCOc1ccc2oc(=O)cc(CN3CCN(c4cc(C)ccc4C)CC3)c2c1	-3%	nt	0%	-16%	23%	nt
O=C(CC1N=C2c3ccccc3N=C(SCc3ccc(F)cc3)N2C1=O)NCc1ccco1 (stereo unspecified)	-8%	-26%	17%	-6%	50µM*	-14
O=C(O)C1Cc2ccccc2CN1S(=O)(=O)c1ccc2ccccc2c1 (stereo unspecified)	5.6µM*	-2%[11.6 µM]	?	-23%	-25%	-14
Cc1c(C(=O)OCCOc2ccc(Br)cc2)sc(=S)n1C	-8%	2%	25%	4%	4%	15
COc1cc(OC)c(/C=C/c2cc[n+](C)c3ccccc23)c(OC)c1	nt	nt	9%	1%	nt	nt
COc1ccc(-c2c(C(F)(F)F)nn(C)c2NC(C)=O)cc1	-13%	10%	51%	8%	25%	6
Cc1ccc2nc(CN3CCN(C(=O)Nc4ccc(F)cc4)CC3)oc2c1	-8%	nt	3%	-7%[60.1 µM]	29%	nt
O=C(NNC(=O)c1ccc(NC(=O)c2ccccc2)cc1)c1ccccc1	-9%	-15%	?	-9%	79µM*	-8
Cc1ccc(N2C(=O)[C@@H]3[C@H](C2=O)C2c4ccccc4C=CN2[C@@H]3C(=O)c2ccco2)cc1 (stereo partly specified)	?	-23%	?	-23%	6%	-13
NC(=O)CC(c1ccccc1)c1ccc2c(c1)OCO2 (stereo unspecified)	-8%	-1%	113%	-15%	2%	-7
CCN(CC)CCCNC(=O)CCCn1c(=O)[nH]c2ccc(Br)cc2c1=O	-13%	nt	0%	3%	18%	nt
CCOC(=O)c1cccc(NC(=O)c2cncc(Br)c2)c1	2%	0%[11.6 µM]	89µM*	79µM*	4%	4
SMILES	Pol eta inh	WRN inhibitor	Pol iota inh	POLK inh	Pol beta inh	PI5P4Ka inh
CC(Sc1nnc2c(n1)[nH]c1ccccc12)C(=O)NC1CCCCC1 (stereo unspecified)	-1%	-33%	14%	-4%	45µM*	-3
CCOC(=O)Cc1nnc(NC(=O)CSc2nnc3c4ccccc4n(C)c3n2)s1	-6%	?	5µM*	?	45µM*	nt
O=C1C=CC(=O)N1c1ccc(-c2nc3ccccc3o2)cc1	-5%	-10%	nt	nt	nt	-60*
COc1ccc(-c2nn(-c3ccccc3)cc2C2NC(=O)NC(C)=C2C(=O)OC(C)C)cc1Cl (stereo unspecified)	-16%	nt	?	-17%	-7%	nt
C#CCOCCOCCOCCNc1nc(N2CCN(C(=O)CCCCCCCCCCNC(=O)[C@@H](CCC(=O)O)n3cc(CCCCCN)nn3)CC2)nc(N2CCN(C(=O)CCCCCCCCCCNC(=O)[C@H](CO)n3cc(CCCCCN)nn3)CC2)n1	-18%	-5%	-4%	4%	nt	-54*
Cc1ccc(NC(=O)CSc2nc(-c3ccc(C(C)(C)C)cc3)nc3cc(=O)[nH]n23)cc1C	-8%	nt	4%	-10%	?	nt
Cc1ccc(NC(=O)Cn2cnc3sc(C)c(S(=O)(=O)N4CCN(c5ncccn5)CC4)c3c2=O)cc1F	-19%	nt	16%	-5%	1%	nt
Cc1cc(C)cc(NC(=O)Nc2ccc(-n3ccc(C(F)(F)F)n3)cc2)c1	-9%	-2%	-22%	-8%	-2%	16
O=C1NC[C@H](CCCCN2C[C@@H](Cc3ccccc3)N(Cc3ccccc3)C(=O)C2=O)N(CCC2CCCCC2)C1=O	nt	3%	nt	nt	nt	-6
NC(=O)C1CCN(CC(=O)Nc2nccs2)CC1	-9%	-7%[11.6 µM]	89µM*	-10%	-3%	0
S=c1[nH]c(-c2ccccc2)cs1	2%	?	85%	-14%	10%	-70*
Cc1ccc(C(=O)O)cc1NC(=O)c1nsc2ccccc12	nt	nt	?	-31%	79µM*	nt
CCN1/C(=C/C=C/C=C/C=C/c2sc3ccccc3[n+]2CC)Sc2ccccc21	-16%	-30%	?	-2%[60.1 µM]	-10%	?
O=C(Cc1cccs1)NC1C(=O)N2C(C(=O)[O-])=C(C[n+]3ccccc3)CSC12 (stereo unspecified)	nt	nt	nt	3.5µM*	nt	nt
CCCCCCCCCCOCCC(=O)O	nt	nt	nt	5%[19.4 µM]	nt	nt
CS(=O)(=O)c1nc([N+](=O)[O-])nn1CCCc1ccccc1	-17%	-6%	10%	-8%	nt	-2
CCN1C(=O)c2ccccc2Sc2ccc(NC(=O)COc3ccc(Cl)cc3)cc21	-11%	nt	3%	-2%[60.1 µM]	2%	nt
CCOC(=O)c1c(N2C(=O)Nc3ccccc3N2O)n[nH]c1-c1cccc(OC)c1	0%	1%	15%	4%[60.1 µM]	27%	-52*
